{"source": "the supplement of paper PMC7724964"}
{"target": "GGA3 1-153 VHS (domain begin residue: 1, domain end residue: 153)", "test": "phage ELISA signal ratio (GST-PRM binding over GST background); higher = stronger binding of peptide-phage to the PRM", "how_it_was_run": "(§1)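 Each value is the phage ELISA signal on the glutathione S-transferase (GST)-domain fusion divided by the signal on GST alone. Human peptide recognition domains were expressed in 96-well plates, fused to the C-terminus of GST, and selected against an M13 phage library carrying randomized, cysteine-free, glycine-flanked hexadecapeptides on the gene-8 major coat protein. After five selection rounds, approximately 48 individual clones from rounds 4 and 5 were tested by phage ELISA, and positive clones were sequenced.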"}
{"binder": "HLDQPPWWTLQEWASH", "phage ELISA signal ratio": 12.2}
{"binder": "EVWWQGPEEDWMQTYL", "phage ELISA signal ratio": 11.9}
{"binder": "QAWDWGIYIDDWAQPL", "phage ELISA signal ratio": 10.6}
{"binder": "VDEWSVMKYPVEQKWV", "phage ELISA signal ratio": 21.6}
{"binder": "QHLWHWEDTDYYEWSE", "phage ELISA signal ratio": 20.1}
{"target": "T1, GNA14 2-355 G-alpha (domain begin residue: 2, domain end residue: 355), O95837", "T1 chain": "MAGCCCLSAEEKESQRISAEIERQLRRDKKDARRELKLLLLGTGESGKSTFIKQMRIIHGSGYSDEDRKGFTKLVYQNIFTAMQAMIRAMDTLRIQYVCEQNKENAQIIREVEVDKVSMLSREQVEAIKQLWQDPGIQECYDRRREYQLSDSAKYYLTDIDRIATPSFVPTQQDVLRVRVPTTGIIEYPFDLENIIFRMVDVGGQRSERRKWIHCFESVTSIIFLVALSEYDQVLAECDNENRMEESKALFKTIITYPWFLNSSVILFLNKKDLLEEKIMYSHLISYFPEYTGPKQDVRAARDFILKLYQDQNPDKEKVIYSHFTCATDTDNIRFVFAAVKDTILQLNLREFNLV", "test": "phage ELISA signal ratio (GST-PRM binding over GST background); higher = stronger binding of peptide-phage to the PRM", "how_it_was_run": "as §1"}
{"binder": "QPDQIRFGPYISFSAI", "phage ELISA signal ratio": 24.3}
{"binder": "DGDVQKWGPYYSFTQQ", "phage ELISA signal ratio": 28.9}
{"target": "T2, GIGYF2 507-602 GYF (domain begin residue: 507, domain end residue: 602), Q6Y7W6", "T2 chain": "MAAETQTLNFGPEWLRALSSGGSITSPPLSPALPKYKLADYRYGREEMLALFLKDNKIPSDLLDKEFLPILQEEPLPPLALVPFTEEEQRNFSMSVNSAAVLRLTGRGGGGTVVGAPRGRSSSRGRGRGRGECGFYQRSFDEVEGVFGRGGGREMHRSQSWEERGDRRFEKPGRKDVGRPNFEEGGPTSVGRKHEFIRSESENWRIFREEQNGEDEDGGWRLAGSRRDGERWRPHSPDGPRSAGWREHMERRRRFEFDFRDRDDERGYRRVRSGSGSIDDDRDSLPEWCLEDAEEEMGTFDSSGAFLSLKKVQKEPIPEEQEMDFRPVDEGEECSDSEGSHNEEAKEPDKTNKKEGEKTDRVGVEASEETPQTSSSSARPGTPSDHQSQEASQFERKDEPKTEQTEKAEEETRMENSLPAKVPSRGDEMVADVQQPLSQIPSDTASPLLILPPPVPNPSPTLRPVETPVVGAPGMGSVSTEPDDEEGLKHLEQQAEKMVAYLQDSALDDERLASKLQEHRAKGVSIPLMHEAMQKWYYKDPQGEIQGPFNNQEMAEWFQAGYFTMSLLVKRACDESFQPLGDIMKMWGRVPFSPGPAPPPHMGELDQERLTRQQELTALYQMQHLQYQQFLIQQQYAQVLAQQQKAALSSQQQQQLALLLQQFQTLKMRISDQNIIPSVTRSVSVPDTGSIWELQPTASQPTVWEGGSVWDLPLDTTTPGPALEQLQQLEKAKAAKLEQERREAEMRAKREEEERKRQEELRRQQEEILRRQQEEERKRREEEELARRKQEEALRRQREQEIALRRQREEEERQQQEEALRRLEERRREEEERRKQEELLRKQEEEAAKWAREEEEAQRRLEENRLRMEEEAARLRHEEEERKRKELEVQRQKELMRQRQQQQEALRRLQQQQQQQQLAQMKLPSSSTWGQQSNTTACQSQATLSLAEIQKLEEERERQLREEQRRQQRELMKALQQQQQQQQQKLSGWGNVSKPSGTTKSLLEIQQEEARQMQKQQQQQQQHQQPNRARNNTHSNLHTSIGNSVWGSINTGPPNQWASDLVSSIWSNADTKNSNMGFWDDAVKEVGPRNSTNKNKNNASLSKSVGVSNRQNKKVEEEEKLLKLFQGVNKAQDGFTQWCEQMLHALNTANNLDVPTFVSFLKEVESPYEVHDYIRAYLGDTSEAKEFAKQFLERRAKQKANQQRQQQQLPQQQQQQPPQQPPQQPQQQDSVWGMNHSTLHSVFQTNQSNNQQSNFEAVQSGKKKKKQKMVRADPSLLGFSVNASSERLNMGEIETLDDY", "test": "phage ELISA signal ratio (GST-PRM binding over GST background); higher = stronger binding of peptide-phage to the PRM", "how_it_was_run": "as §1"}
{"binder": "ARDLPPGFVMSPENAM", "phage ELISA signal ratio": 11.7}
{"binder": "TPPGYTMLMKEHSARH", "phage ELISA signal ratio": 20.5}
{"binder": "QRPPGNWGEVTQVPIL", "phage ELISA signal ratio": 9.77}
{"binder": "AMTPPGFPHNTQMIRA", "phage ELISA signal ratio": 16.9}
{"binder": "QPPPGWVPSTELLEFL", "phage ELISA signal ratio": 23.1}
{"binder": "RFPPGMMQQLPQYADS", "phage ELISA signal ratio": 29.9}
{"binder": "NYPNHPPGYEKWFQTM", "phage ELISA signal ratio": 26.6}
{"target": "GGA3 579-723 Alpha_adaptinC2 (domain begin residue: 579, domain end residue: 723)", "test": "phage ELISA signal ratio (GST-PRM binding over GST background); higher = stronger binding of peptide-phage to the PRM", "how_it_was_run": "as §1"}
{"binder": "IENSQPWITEYGAWEV", "phage ELISA signal ratio": 6.07}
{"binder": "GEQMMWVDWGQWHWYE", "phage ELISA signal ratio": 26}
{"binder": "ASQWEWDDWLYIHSQT", "phage ELISA signal ratio": 7.22}
{"binder": "IQWNDMDFENLSGWWG", "phage ELISA signal ratio": 4.03}
{"binder": "AWGKYQSWEPQEWPAT", "phage ELISA signal ratio": 13.4}
{"binder": "WEDWMEDWRQWEEPRK", "phage ELISA signal ratio": 31.4}
{"target": "T3, GGA1 1-157 VHS (domain begin residue: 1, domain end residue: 157), Q9UJY5", "T3 chain": "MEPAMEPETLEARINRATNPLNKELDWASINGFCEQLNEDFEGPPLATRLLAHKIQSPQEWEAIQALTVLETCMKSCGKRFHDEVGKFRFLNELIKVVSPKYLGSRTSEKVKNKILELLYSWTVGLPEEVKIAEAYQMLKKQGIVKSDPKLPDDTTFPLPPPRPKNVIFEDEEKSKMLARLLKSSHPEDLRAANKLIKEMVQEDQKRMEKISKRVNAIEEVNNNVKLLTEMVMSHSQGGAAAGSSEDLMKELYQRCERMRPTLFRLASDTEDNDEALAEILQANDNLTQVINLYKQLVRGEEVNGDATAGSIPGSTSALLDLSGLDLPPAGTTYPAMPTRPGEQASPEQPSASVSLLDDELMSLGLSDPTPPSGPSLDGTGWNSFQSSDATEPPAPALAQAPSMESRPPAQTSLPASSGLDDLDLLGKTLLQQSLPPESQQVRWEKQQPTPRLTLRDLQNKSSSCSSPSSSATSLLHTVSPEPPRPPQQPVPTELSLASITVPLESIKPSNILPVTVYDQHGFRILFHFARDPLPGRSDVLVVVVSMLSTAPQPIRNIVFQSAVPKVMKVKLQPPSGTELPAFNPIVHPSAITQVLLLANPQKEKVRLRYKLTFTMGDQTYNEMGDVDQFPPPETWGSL", "test": "phage ELISA signal ratio (GST-PRM binding over GST background); higher = stronger binding of peptide-phage to the PRM", "how_it_was_run": "as §1"}
{"binder": "PDAMPLWHGHHVVPVY", "phage ELISA signal ratio": 18.9}
{"binder": "WDIDMWDLQEWMMIQS", "phage ELISA signal ratio": 13.9}
{"binder": "HDFYIPYMYQDVTMIM", "phage ELISA signal ratio": 6.03}
{"binder": "DEILLHLPWAAMHWEG", "phage ELISA signal ratio": 22.3}
{"target": "T4, FRS3 12-117 IRS (domain begin residue: 12, domain end residue: 117), O43559", "T4 chain": "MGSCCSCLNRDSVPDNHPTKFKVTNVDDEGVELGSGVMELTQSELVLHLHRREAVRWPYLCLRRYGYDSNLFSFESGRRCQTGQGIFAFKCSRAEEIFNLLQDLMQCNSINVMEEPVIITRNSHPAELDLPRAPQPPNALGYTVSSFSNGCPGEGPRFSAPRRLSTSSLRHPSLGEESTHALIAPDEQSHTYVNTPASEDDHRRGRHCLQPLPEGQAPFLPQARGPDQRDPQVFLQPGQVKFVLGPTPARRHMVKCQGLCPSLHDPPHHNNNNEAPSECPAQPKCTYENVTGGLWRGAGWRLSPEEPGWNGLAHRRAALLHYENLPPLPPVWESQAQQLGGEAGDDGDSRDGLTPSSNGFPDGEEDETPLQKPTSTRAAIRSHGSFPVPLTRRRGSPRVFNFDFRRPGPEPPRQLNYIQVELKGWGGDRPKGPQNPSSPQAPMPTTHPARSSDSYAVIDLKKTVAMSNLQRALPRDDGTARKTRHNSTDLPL", "test": "phage ELISA signal ratio (GST-PRM binding over GST background); higher = stronger binding of peptide-phage to the PRM", "how_it_was_run": "as §1"}
{"binder": "SQWMWIVHEPVKNLPK", "phage ELISA signal ratio": 3.36}
{"binder": "VWQVPEWQTVQLEYMK", "phage ELISA signal ratio": 17.9}
{"binder": "MTWWVAPWNESLDLWE", "phage ELISA signal ratio": 10.5}
{"binder": "PQGTWFTIIQEPSQHD", "phage ELISA signal ratio": 5.78}
{"target": "T5, GIGYF1 448-540 GYF (domain begin residue: 448, domain end residue: 540), O75420", "T5 chain": "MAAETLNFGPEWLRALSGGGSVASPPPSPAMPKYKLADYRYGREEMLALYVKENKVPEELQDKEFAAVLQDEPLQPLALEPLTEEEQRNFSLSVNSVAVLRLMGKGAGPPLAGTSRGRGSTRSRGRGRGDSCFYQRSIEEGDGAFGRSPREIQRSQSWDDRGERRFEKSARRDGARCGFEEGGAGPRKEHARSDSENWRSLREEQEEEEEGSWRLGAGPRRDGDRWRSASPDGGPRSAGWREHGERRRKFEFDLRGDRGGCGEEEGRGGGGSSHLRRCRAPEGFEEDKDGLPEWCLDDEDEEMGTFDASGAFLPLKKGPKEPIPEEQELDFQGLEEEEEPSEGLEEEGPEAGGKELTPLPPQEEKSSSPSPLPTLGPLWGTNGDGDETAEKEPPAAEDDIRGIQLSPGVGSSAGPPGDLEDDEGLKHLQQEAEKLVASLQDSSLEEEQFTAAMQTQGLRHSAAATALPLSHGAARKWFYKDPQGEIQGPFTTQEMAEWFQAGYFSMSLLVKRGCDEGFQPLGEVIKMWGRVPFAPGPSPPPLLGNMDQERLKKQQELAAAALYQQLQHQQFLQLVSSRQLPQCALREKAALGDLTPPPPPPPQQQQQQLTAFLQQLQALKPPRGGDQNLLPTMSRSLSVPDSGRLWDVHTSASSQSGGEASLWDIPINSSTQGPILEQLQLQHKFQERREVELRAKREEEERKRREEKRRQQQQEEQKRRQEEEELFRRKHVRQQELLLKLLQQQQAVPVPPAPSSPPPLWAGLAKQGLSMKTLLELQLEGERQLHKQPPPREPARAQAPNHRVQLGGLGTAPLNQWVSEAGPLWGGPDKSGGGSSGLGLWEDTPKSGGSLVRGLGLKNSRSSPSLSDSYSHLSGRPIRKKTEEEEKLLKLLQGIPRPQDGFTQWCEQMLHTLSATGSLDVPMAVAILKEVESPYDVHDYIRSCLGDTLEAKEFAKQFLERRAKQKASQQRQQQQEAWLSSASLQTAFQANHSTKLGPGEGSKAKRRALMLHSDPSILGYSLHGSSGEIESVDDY", "test": "phage ELISA signal ratio (GST-PRM binding over GST background); higher = stronger binding of peptide-phage to the PRM", "how_it_was_run": "as §1"}
{"binder": "GPPGFHQHADVMRYEM", "phage ELISA signal ratio": 20.9}
{"binder": "TIDTPPGFPTSQHEGM", "phage ELISA signal ratio": 16.8}
